# Assay results taken from PubChem BioAssay (EPA / NIEHS).
# Results filed as inconclusive are left out. Calls of active or inactive are those of the source. The calls were made as follows, unless noted: active = hit-call score of the fitted dose curve at least 0.9, where 1 is the maximum; inconclusive = response in the unintended direction; inactive = score below 0.9.
# Key:
# [1] = target: Sodium channel protein type 1 subunit alpha (Rattus norvegicus) (UniProt P04774); assay: NVS_IC_rNaCh_site2: NovaScreen (NVS) Ion Channel Assay for rat Sodium Channel, Site 2 (NaCh) (AID 2283322);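 also: hit means loss of radioligand binding signal relative to DMSO so AC50 marks displacement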
# Outline: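 Initial duplicate single-point testing at 25 uM, followed by concentration-response runs for actives. Binding of radioligand to rat forebrain membranes quantified after 1 h via filter-based radiodetection.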
# [2] = target: human Androgen Receptor (AR), AR (gene 367) (UniProt P10275); assay: NVS_NR_hAR: NovaScreen (NVS) Nuclear Receptor Binding Assay for human Androgen Receptor (AR) (AID 2283332)
# Outline: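 Radioligand competitive binding, scintillation read-out, in cell-free extract from LnCAP, measured 20 h after dosing. Screened first in duplicate at 25 uM, then concentration series for actives; activity fitted against DMSO.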
# [3] = NVS_IC_rCaDHPRCh_L: NovaScreen (NVS) Ion Channel Assay for rat Calcium Channel, Type L, Dihydropyridine Site (CaDHPRCh_L) (AID 2283320)
# Outline: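 Rat cortex membrane preparation; dihydropyridine-site radioligand displacement read 1 h post-dose by filtration and scintillation. Primary single-point screen 25 uM in duplicate, then concentration series to 50 uM maximum; DMSO as negative control.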
# [4] = target: Voltage-gated inwardly rectifying potassium channel KCNH2 (Homo sapiens) (UniProt Q12809); assay: NVS_IC_hKhERGCh: NovaScreen (NVS) Ion Channel Assay for human Potassium Channel ERG (KhERGCh) (AID 2283333)
# Outline: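 Membranes from CHO cells expressing human ERG; displacement of radioligand measured by filtration and scintillation after 0.75 h. Single-concentration duplicate screen at 25 uM, then concentration-response for actives; DMSO baseline.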
# [5] = NVS_IC_rCaBTZCHL: NovaScreen (NVS) Ion Channel Assay for Calcium Channel, Type L, Benzothiazepine Site (CaBTZCHL) (AID 2283337)
# Outline: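 Test chemicals were added to rat cortical membranes and incubated 1.5 h with a tritiated or iodinated radioligand for the benzothiazepine site. Bound ligand was separated by filtration and counted. Actives from the 25 uM duplicate screen were retested in concentration series.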
# [6] = target: bovine Gamma-Aminobutyric Acid Type A Receptor BDZ, alpha 5 site (GABARa5), GABRA5 (gene 523515) (UniProt Q08E50); assay: NVS_LGIC_bGABARa5: NovaScreen (NVS) Ligand-Gated Ion Channel Assay for bovine Gamma-Aminobutyric Acid Type A Receptor BDZ, alpha 5 site (GABARa5) (AID 2283323)
# Outline: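 Tested first in duplicate at a single 25 uM, with hits re-run in concentration series to a 50 uM maximum. Bovine hippocampal membranes; specific radioligand displacement measured by filter scintillation counting 1 hr post-dose.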
# [7] = target: rat Glutamate, AMPA Site (AMPA), Gria1 (gene 50592) (UniProt P19490); assay: NVS_LGIC_rAMPA: NovaScreen (NVS) Ligand-Gated Ion Channel Assay for rat Glutamate, AMPA Site (AMPA) (AID 2283324)
# Outline: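 Screening at 25 uM in duplicate preceded concentration series reaching 50 uM for qualifying compounds. Radioligand displacement on rat forebrain membranes, 1 h, filter-based scintillation readout; reduced binding relative to DMSO.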
# [8] = target: rat Gamma-Aminobutyric Acid Type A Receptor, Non-Selective (GABAR-NonSelective), Gabra1 (gene 29705) (UniProt P62813); assay: NVS_LGIC_rGABAR_NonSelective: NovaScreen (NVS) Ligand-Gated Ion Channel Assay for rat Gamma-Aminobutyric Acid Type A Receptor, Non-Selective (GABAR-NonSelective) (AID 2283326)
# Outline: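 Compounds were first screened in duplicate at 25 uM, with actives run as singleton concentration series (max 50 uM). Binding of a radioligand to rat whole-brain GABA-A preparation was measured by filtration and scintillation counting after 1 h, DMSO baseline.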
# [9] = target: human Peripheral-type Benzodiazepine Receptor (PBR), TSPO (gene 706) (UniProt P30536); assay: NVS_MP_hPBR: NovaScreen (NVS) Membrane Protein Assay for human Peripheral-type Benzodiazepine Receptor (PBR) (AID 2283331);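 also: hits reduce radioligand binding relative to DMSO baseline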
# Outline: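 Cell-free binding to human colonic membrane preparations measured by filter-based scintillation counting after 1 h. Compounds first run at 25 uM in duplicate, then concentration series for actives; signal loss against DMSO baseline.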
# [10] = target: rat Peripheral-type Benzodiazepine Receptor (PBR), Tspo (gene 24230) (UniProt P16257); assay: NVS_MP_rPBR: NovaScreen (NVS) Membrane Protein Assay for rat Peripheral-type Benzodiazepine Receptor (PBR) (AID 2283335)
# Outline: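 Competitive displacement of specific radioligand from rat kidney membrane PBR, read by filtration and scintillation after 1 h. Compounds first tested at 25 uM in duplicate, then in concentration series; signal loss relative to DMSO.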
# [11] = target: rat Glutamate, NMDA Agonist Site (GluNMDA), Grin1 (gene 24408) (UniProt P35439); assay: NVS_LGIC_rGluNMDA_Agonist: NovaScreen (NVS) Ligand-Gated Ion Channel Assay for rat Glutamate, NMDA Agonist Site (GluNMDA) (AID 2283327)
# Outline: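 Radioligand displacement at the agonist site on rat forebrain membrane preparations, read by filter scintillation after 1 h. Chemicals were first run at 25 uM in duplicate; those passing threshold were titrated to a 50 uM maximum.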
# [12] = target: Glutamate receptor ionotropic, kainate 1 (Rattus norvegicus) (UniProt P22756); assay: NVS_IC_rKAR: NovaScreen (NVS) Ion Channel Assay for rat Kainic Acid Receptors (KAR) (AID 2283334; active = hit-call score of the fitted dose curve at least 0.9, where 1 is the maximum; inactive = score below 0.9)
# Outline: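 Rat forebrain membrane preparation incubated 1 h with radioligand and test chemical; bound signal read by filtration and scintillation. Single-concentration screen at 25 uM, then concentration series to 50 uM maximum.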
# [13] = target: rat Glutamate, MK-801 Agonist Site (GluNMDA_MK801), Grin1 (gene 24408) (UniProt P35439); assay: NVS_LGIC_rGluNMDA_MK801_Agonist: NovaScreen (NVS) Ligand-Gated Ion Channel Assay for rat Glutamate, MK-801 Agonist Site (GluNMDA_MK801) (AID 2283340)
# Outline: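 Rat forebrain membrane preparation; MK-801-site radioligand binding read by filtration and scintillation after 1.5 h. Single-point 25 uM duplicate screen, followed by singleton concentration series to 50 uM max; DMSO baseline.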
# NCBI gene 100848466 = assay: NVS_NR_bPR: NovaScreen (NVS) Nuclear Receptor Binding Assay for bovine Progextron Receptor (PR) (AID 2283343);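 also: actives lower bound radioligand signal below DMSO meaning displacement of the label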
# Outline: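 Competitive radioligand binding with membranes from bovine uterus, scintillation read-out at 18 h post-dose. Compounds first tested in duplicate at 25 uM, then actives in concentration series; loss-of-signal relative to DMSO.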
# [14] = target: human Serotonin, 5-Hydroxytryptamine Receptor 3 (5HT3), HTR3A (gene 3359) (UniProt P46098); assay: NVS_LGIC_h5HT3: NovaScreen (NVS) Ligand-Gated Ion Channel Assay for human Serotonin, 5-Hydroxytryptamine Receptor 3 (5HT3) (AID 2283325)
# Outline: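 Initially tested at 25 uM in duplicate, then up to 50 uM in concentration-response for actives, compounds competed with a radioligand for HEK293-derived human 5-HT3 receptor. Bound counts were measured by filtration and scintillation at 1 h; loss of signal versus DMSO.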
# [15] = target: human Constitutive Androstane Receptor (CAR), NR1I3 (gene 9970) (UniProt Q14994); assay: NVS_NR_hCAR_Antagonist: NovaScreen (NVS) Nuclear Receptor Binding Assay for human Constitutive Androstane Receptor Antagonism (CAR) (AID 2283344)
# Outline: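 Single 25 uM duplicate primary screen, with concentration-series follow-up on actives. Cell-free binding format run in antagonist mode, TR-FRET signal taken 1 h post-dose; activity is signal loss relative to DMSO.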
# [16] = target: rat Thyrotropin Releasing Hormone Receptor (TRH), Trhr (gene 25570) (UniProt Q01717); assay: NVS_GPCR_rTRH: NovaScreen (NVS) G Protein-Coupled Receptor Assay for rat Thyrotropin Releasing Hormone Receptor (TRH) (AID 2283329);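 also: hit means lower bound tracer signal versus DMSO baseline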
# Outline: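 Cell-free radioligand binding on rat forebrain membranes; bound tracer measured by filter-based scintillation counting 4 hours after dosing. Loss of signal versus DMSO baseline indicates displacement; primary screen at 25 uM in duplicate, actives then run in concentration series.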
# [17] = target: Small conductance calcium-activated potassium channel protein 1 (Rattus norvegicus) (UniProt P70606); assay: NVS_IC_rKCaCh: NovaScreen (NVS) Ion Channel Assay for rat Potassium Channel, Ca2+ Act., VI (KCaCh) (AID 2283336)
# Outline: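 Filter-based scintillation counting of radioligand bound to rat forebrain membrane preparations, measured 1 h after compound addition. Primary screen used 25 uM in duplicate, with concentration-response follow-up; signal decrease relative to DMSO marks activity.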
# [18] = target: rat Glycine Receptor, Strychnine-sensitive (GlyRStrySens), Glra1 (gene 25674) (UniProt P07727); assay: NVS_LGIC_rGlyRStrySens: NovaScreen (NVS) Ligand-Gated Ion Channel Assay for rat Glycine Receptor, Strychnine-sensitive (GlyRStrySens) (AID 2283341)
# Outline: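 Radioligand displacement on rat spinal cord membranes, 1 hr, filter scintillation read-out. Single-concentration duplicate screen at 25 uM; chemicals meeting threshold (e.g., 30% inhibition) rerun in concentration-response up to 50 uM. Loss of binding fitted versus DMSO.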
# Chain of rat Gamma-Aminobutyric Acid Type A Receptor, Non-Selective (GABAR-NonSelective), Gabra1 (gene 29705) (P62813 whole entry, looked up): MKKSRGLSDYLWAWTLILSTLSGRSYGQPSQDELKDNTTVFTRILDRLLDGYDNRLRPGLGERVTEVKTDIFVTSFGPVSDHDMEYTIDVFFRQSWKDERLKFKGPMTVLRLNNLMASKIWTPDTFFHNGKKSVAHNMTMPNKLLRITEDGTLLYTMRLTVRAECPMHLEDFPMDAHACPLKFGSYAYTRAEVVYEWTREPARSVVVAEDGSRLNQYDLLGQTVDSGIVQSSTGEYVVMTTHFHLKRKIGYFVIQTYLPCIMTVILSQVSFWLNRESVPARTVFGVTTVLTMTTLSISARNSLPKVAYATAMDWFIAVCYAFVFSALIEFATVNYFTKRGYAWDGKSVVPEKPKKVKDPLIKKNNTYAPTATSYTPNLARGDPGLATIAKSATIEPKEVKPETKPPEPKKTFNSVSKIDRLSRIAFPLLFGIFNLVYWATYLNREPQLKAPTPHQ
# Chain of human Peripheral-type Benzodiazepine Receptor (PBR), TSPO (gene 706) (P30536 whole entry, looked up): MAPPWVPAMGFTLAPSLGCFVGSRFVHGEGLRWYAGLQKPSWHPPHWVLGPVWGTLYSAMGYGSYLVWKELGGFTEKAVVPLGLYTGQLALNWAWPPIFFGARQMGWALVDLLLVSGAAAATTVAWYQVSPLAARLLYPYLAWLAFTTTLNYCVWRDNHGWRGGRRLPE
# Chain of rat Peripheral-type Benzodiazepine Receptor (PBR), Tspo (gene 24230) (P16257 whole entry, looked up): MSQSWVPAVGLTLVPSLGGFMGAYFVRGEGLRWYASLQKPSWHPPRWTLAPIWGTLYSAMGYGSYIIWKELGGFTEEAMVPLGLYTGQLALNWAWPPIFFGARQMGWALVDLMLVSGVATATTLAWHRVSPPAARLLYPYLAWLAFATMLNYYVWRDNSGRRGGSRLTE
# Chain of human Androgen Receptor (AR), AR (gene 367) (P10275 whole entry, looked up): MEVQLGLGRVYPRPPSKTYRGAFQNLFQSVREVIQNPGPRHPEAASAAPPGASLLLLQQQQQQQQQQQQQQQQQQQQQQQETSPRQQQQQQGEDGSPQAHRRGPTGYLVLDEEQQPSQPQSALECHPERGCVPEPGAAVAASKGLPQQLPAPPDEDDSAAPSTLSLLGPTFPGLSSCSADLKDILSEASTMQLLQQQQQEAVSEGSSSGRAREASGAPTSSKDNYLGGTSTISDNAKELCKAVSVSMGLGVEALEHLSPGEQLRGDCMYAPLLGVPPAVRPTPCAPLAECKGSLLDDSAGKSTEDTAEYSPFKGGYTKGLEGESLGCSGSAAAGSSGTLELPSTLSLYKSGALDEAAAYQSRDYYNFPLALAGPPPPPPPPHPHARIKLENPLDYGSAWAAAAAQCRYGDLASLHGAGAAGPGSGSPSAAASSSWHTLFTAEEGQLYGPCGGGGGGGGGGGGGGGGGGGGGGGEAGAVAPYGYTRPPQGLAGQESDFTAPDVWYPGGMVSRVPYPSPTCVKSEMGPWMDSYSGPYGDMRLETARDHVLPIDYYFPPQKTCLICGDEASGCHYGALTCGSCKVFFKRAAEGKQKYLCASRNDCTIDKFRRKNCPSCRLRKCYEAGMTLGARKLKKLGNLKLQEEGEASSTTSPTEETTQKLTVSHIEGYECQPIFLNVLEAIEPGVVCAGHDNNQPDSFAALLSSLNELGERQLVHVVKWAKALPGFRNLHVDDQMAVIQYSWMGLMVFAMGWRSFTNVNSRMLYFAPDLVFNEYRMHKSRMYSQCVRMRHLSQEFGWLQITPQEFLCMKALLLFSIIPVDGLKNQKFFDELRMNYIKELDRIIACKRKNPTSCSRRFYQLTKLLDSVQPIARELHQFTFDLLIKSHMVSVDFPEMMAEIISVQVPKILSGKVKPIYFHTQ
# Chain of rat Glutamate, AMPA Site (AMPA), Gria1 (gene 50592) (P19490 whole entry, looked up): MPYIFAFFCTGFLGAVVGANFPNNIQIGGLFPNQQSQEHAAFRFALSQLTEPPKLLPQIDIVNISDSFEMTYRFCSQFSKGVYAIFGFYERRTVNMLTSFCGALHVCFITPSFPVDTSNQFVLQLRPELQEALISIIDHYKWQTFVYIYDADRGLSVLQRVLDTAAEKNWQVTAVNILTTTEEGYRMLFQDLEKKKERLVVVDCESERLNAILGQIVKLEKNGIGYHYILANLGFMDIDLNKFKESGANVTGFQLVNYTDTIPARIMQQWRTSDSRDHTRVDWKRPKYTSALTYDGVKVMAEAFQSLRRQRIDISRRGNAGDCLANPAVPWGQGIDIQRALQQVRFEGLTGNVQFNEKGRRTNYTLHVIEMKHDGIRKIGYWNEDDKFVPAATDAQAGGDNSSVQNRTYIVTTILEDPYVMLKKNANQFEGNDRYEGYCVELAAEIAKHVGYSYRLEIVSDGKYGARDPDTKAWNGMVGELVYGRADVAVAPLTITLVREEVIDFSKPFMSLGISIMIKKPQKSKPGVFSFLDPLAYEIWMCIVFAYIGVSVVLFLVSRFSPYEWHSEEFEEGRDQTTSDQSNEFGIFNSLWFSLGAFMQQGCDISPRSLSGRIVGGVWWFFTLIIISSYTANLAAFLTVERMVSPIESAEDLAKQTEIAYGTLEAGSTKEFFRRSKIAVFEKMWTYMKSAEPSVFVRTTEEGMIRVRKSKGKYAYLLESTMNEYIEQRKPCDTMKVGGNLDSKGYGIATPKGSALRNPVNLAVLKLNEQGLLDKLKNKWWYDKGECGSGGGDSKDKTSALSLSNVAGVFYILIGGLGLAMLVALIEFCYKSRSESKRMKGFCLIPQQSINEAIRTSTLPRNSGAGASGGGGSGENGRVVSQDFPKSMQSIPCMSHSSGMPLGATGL
# Chain of rat Thyrotropin Releasing Hormone Receptor (TRH), Trhr (gene 25570) (Q01717 whole entry, looked up): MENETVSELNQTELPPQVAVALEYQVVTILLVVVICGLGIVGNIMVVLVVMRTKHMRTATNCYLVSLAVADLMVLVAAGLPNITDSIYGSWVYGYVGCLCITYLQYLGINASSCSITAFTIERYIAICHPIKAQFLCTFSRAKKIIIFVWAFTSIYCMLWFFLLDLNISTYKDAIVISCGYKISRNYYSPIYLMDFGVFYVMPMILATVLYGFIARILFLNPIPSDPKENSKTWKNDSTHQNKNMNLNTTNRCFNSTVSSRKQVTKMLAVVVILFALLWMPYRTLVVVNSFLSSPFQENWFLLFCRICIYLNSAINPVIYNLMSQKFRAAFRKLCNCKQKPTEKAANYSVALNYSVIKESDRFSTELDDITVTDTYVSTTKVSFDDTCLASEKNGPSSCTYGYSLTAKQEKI
# Chain of human Constitutive Androstane Receptor (CAR), NR1I3 (gene 9970) (Q14994 whole entry, looked up): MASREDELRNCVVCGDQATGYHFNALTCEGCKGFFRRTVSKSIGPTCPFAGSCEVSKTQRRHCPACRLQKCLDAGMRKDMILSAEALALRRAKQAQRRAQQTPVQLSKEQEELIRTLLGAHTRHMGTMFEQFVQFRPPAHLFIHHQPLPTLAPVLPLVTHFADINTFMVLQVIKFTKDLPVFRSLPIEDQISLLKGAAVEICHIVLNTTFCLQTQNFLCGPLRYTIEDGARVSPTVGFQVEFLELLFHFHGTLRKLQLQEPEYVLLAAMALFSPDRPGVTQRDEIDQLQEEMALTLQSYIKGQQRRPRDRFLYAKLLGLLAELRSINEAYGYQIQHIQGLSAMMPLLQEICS
# Chain of human Serotonin, 5-Hydroxytryptamine Receptor 3 (5HT3), HTR3A (gene 3359) (P46098 whole entry, looked up): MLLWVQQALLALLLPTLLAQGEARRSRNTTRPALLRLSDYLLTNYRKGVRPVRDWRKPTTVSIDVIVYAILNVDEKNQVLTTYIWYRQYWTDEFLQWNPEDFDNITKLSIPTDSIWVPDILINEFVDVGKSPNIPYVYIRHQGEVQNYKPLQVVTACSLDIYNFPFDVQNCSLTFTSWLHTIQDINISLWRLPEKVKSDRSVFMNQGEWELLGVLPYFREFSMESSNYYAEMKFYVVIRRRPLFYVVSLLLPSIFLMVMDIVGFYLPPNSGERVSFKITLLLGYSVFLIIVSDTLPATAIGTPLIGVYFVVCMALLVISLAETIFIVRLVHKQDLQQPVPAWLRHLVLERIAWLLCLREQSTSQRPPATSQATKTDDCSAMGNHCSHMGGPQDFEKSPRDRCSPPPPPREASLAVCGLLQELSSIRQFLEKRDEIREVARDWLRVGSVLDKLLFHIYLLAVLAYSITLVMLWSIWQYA
# Chain of rat Glycine Receptor, Strychnine-sensitive (GlyRStrySens), Glra1 (gene 25674) (P07727 whole entry, looked up): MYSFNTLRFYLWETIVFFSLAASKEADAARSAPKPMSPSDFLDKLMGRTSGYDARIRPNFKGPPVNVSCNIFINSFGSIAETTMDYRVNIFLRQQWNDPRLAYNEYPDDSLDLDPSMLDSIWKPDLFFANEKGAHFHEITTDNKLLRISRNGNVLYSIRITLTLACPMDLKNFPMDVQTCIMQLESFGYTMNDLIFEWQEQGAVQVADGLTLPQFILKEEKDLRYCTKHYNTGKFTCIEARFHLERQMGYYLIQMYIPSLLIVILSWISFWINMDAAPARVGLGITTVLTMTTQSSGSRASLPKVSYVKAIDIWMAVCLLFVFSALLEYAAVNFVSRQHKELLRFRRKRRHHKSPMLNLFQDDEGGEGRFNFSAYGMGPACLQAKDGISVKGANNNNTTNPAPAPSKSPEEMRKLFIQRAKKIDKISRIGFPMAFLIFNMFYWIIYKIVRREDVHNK
# Chain of bovine Gamma-Aminobutyric Acid Type A Receptor BDZ, alpha 5 site (GABARa5), GABRA5 (gene 523515) (Q08E50 whole entry, looked up): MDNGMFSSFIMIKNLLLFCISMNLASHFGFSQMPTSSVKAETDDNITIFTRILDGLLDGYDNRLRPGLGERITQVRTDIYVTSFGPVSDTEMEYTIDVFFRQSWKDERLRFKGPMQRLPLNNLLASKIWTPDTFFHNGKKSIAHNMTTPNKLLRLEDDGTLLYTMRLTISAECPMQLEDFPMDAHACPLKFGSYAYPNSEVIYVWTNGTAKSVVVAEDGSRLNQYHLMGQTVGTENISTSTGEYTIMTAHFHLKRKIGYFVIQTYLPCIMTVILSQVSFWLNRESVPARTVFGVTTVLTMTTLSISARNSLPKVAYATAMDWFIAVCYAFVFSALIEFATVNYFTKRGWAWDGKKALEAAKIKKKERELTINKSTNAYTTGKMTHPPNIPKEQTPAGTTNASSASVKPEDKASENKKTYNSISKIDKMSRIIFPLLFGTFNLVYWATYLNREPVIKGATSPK
compound,measurement,setting,value
CCCCCCc1ccc(O)cc1O,outcome,[1],inactive
same,AC50,[2],8.25 µM (active)
CCOC(=O)COc1ccc2c(c1)CC(NCC(O)c1cccc(Cl)c1)CC2 (configuration not stated),outcome,[3],inactive
same,AC50,[1],6.7 µM (active)
same,AC50,[4],21.5 µM (active)
CC[C@H]1CC[C@H](NCc2cc3c(cc2OC)[C@H]2C[C@H]2C(=O)N3C)[C@H](c2ccccc2)N1,AC50,[1],0.163 µM (active)
same,AC50,[5],3.79 µM (active)
CNCc1ccc(NC(=O)c2c[nH]c3c2C(=O)CCC3)cc1,outcome,[6],inactive
same,outcome,[7],inactive
same,outcome,[8],inactive
CCn1nc(Cc2ccccc2)cc1C1CCN(C[C@H]2C[C@H](N(C)[C@@H](C(=O)O)C(C)C)C[C@@H]2c2cccc(F)c2)CC1,AC50,[3],4.21 µM (active)
same,AC50,[1],17.4 µM (active)
same,AC50,[9],8.22 µM (active)
same,outcome,[10],inactive
same,AC50,[5],16.2 µM (active)
O=c1[nH]c2ccc(S(=O)CCN3CCC(Cc4ccc(F)cc4)CC3)cc2o1 (configuration not stated),AC50,[1],6.76 µM (active)
same,outcome,[11],inactive
same,outcome,[12],inactive
same,outcome,[13],inactive
O=P(OC(CCl)CCl)(OC(CCl)CCl)OC(CCl)CCl,AC50,[3],6.41 µM (active)
same,outcome,[1],inactive
same,AC50,[9],2.01 µM (active)
same,AC50,[10],2.36 µM (active)
same,AC50,NCBI gene 100848466,8.22 µM (active)
CCCCC(CC)COC(=O)CCCCCCCCC(=O)OCC(CC)CCCC (configuration not stated),outcome,[1],inactive
COCCOc1cc2cc(C(=O)NC3CCN(C(C)C)CC3)n(CC(=O)Nc3ccc(Cl)cn3)c2cn1,AC50,[1],25.8 µM (active)
same,outcome,[8],inactive
same,AC50,[5],5.21 µM (active)
CCOc1cccc(-n2cc(C(=O)N3CCN(c4cc(C(=O)O)c5ccccc5c4)CC3)nc2-c2ccc(C)cc2)c1,AC50,[1],7.07 µM (active)
same,AC50,[9],3.71 µM (active)
same,AC50,[10],9.73 µM (active)
CC(=O)OCCC(C)C,outcome,[7],inactive
CC(C)=CCCC(C)=CC=O,outcome,[7],inactive
CCN(C(=O)c1cc(C)cc(OC[C@H](C)Nc2ccncc2)c1)C(C)C,AC50,[1],10.1 µM (active)
same,AC50,[8],1.13 µM (active)
same,AC50,[9],12.5 µM (active)
same,AC50,[5],6.56 µM (active)
Cn1c(=O)cc(Oc2ccc(F)cc2F)c2cnc(NCC(C)(C)O)nc21,outcome,[7],inactive
O=C(OC[C@H]1O[C@@H](OC(=O)c2cc(O)c(O)c(OC(=O)c3cc(O)c(O)c(O)c3)c2)[C@H](OC(=O)c2cc(O)c(O)c(OC(=O)c3cc(O)c(O)c(O)c3)c2)[C@@H](OC(=O)c2cc(O)c(O)c(OC(=O)c3cc(O)c(O)c(O)c3)c2)[C@@H]1OC(=O)c1cc(O)c(O)c(OC(=O)c2cc(O)c(O)c(O)c2)c1)c1cc(O)c(O)c(OC(=O)c2cc(O)c(O)c(O)c2)c1,AC50,[7],9.44 µM (active)
CC(C)=CCC/C(C)=C\CO,outcome,[14],inactive
same,outcome,[15],inactive
C=CCCCCCCCCC(=O)O,outcome,[14],inactive
Fc1ccccc1[C@@H](F)COC1CCC(Nc2ncnc3[nH]ncc23)CC1 (some centres not stated),AC50,[11],0.616 µM (active)
same,outcome,[13],inactive
CCOC(=O)CC(CC(=O)OCC)(OC(C)=O)C(=O)OCC,outcome,[16],inactive
O=C(NS(=O)(=O)/C=C/c1ccccc1)c1ccc(F)cc1Cl,AC50,[16],0.0025 µM (active)
Oc1ccc2c(c1)-c1ccccc1C2,AC50,[2],6.89 µM (active)
same,AC50,NCBI gene 100848466,25 µM (active)
O=C(O)c1cccc(N(Cc2cccnc2)c2ccc(OC(F)F)c(OC(F)F)c2)c1,AC50,[2],0.0186 µM (active)
CCOCCO,outcome,[17],inactive
CC/C(=C\C(=N/O)C(N)=O)C(C)[N+](=O)[O-] (configuration not stated),outcome,[18],inactive
CN(C)c1ccc(N=NS(=O)(=O)O)cc1,outcome,[15],inactive
